MCF10A rerep: A quantitative high throughput screen for small molecules that induce DNA re-replication in MCF 10a normal breast cells | Potency, µM (highest dose often 46.1 µM), without a hit: at the top dose activity, positive = re-replication, actives largely listed as activators | MCF 10A DNA re-replication, Hoechst nuclear intensity, 48 h | 350,000 compounds, 2.9% hits | AID 624296, 2012; also: % of control where 0% means no effect; nearly all actives have a fitted effect of over 50% in size
HT1080-NT tox: qHTS for induction of synthetic lethality in tumor cells producing 2HG: qHTS for the HT-1080-NT fibrosarcoma cell line; HT-1080-NT fibrosarcoma viability, CellTiter-Glo ATP luminescence, 48 h; Potency, µM (doses to about 46.1 µM), for the others: at the top dose activity, negative = less viability, most hits filed as cytotoxic; 360,000 compounds, 1.6% hits;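 also: NT is the 2HG producing partner of a matched IDH1 knockdown line; 0% = DMSO-treated cells and -100% = media-only wells without cells; nearly all actives have a fitted effect of over 55% in size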
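Viability of the 2HG-overproducing fibrosarcoma line after 48 hours of compound exposure at 37 degrees C was determined by luminescence with CellTiter-Glo, and concentration-effect curves were then fitted and categorized.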
KB-3-1 tox: qHTS assay for MDR1-selective chemotherapeutics: Primary screen using the parental adenocarcinoma cell KB-3-1; Potency, µM (doses to about 46.1 µM), actives largely listed as cytotoxic; 400,000 compounds, 1.4% hits; AID 1347075, 2019; KB-3-1 viability, CellTiter-Glo ATP luminescence, 72 h; also: % is scaled to controls: 0 for no effect and ±100 for the full control effect; nearly all actives have a fitted effect of over 60% in size
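Multi-concentration cytotoxicity screen in KB-3-1 cells grown in DMEM lacking phenol red with 10% FBS. After 72 h at 37 °C with compound, ATP-dependent luminescence was recorded.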
HT1080 IDH1KD tx: qHTS for induction of synthetic lethality in tumor cells producing 2HG: qHTS for the HT-1080-IDH1KD cell line. HT-1080 IDH1 knockdown viability, ATP luminescence, 48 h. AID 686971, 2013. Potency, µM (titrated, usually from 46.1 µM), inactives show at the top dose activity, negative = toxicity, most hits filed as cytotoxic. 360,000 compounds, 2% hits;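 also: 0% = DMSO wells and -100% = cell-free medium wells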
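Assay cells: HT-1080 with IDH1 knockdown, 750 per well, RPMI/5% FBS. Exposure: 48 h at 37 °C following 2 h pre-incubation. Read: CellTiter-Glo luminescence; fitted concentration-response, curve class assigned.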
SW480 rerep: A quantitative high throughput screen for small molecules that induce DNA re-replication in SW480 colon adenocarcinoma cells | SW480 DNA re-replication, Hoechst DNA content imaging, 48 h | Potency, µM (doses to about 46.1 µM), without a hit: top-dose re-replication activation, hits mostly activators | 340,000 compounds, 1.8% hits | AID 624297, 2012; also: % of control where 0% means no effect; nearly all actives have a fitted effect of over 55% in size
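Readout is total intensity of Hoechst-stained nuclei, excited at 405 nm and collected at 500-530 nm. Compound treatment lasted 48 hr at 37 C in 5% CO2 before staining.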
KB-V1 MDR tox: qHTS assay for MDR1-selective chemotherapeutics: Primary screen using the drug-selected MDR subline cells KB-V1 | KB-V1 MDR cells viability, CellTiter-Glo, 72 h | Potency, µM (top dose mostly 46.1 µM), hits mostly cytotoxic | 400,000 compounds, 3.4% hits; also: % is scaled to controls: 0 for no effect and ±100 for the full control effect; nearly all actives have a fitted effect of over 60% in size
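Potencies derive from concentration-effect curves fitted to normalized luminescence (CellTiter-Glo) of KB-V1 cells treated for 72 h at 37 degrees C in phenol-red-free DMEM containing 10% FBS.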
An asterisk follows results filed as active; i = inactive; ? = inconclusive; . = not tested or not shown; ! = a repeat was not active; [ ] = remark or other dose. Most compounds without a hit are left out; they make up all but 7.9% or so of the library. Calls follow the shape of the dose curve; as a rule, active = well fitted curve in the direction sought with a large enough effect; inconclusive = small, poorly fitted or top-dose-only effect, or another doubt; inactive = no such curve, though single readings can be large; an effect the other way counts as inactive or inconclusive. Potency is read from the fitted curve at half-maximal effect.

SMILES	MCF10A rerep	HT1080-NT tox	KB-3-1 tox	HT1080 IDH1KD tx	SW480 rerep	KB-V1 MDR tox
O=C1c2cccc(NCCCNCCO)c2C(=O)c2cccc(NCCCNCCO)c21	-6%	?	?	16µM*	2%	?
N#CC1CC(c2ccc([N+](=O)[O-])cc2)=NN1c1ccc([N+](=O)[O-])cc1 (stereo not given)	6.5µM*	-4%	i	1%	?	?
CCCCC(=NCCc1c(C)[nH]c2ccccc12)C1=C(O)CC(c2ccccc2)CC1=O (stereo not given)	8.2µM*	?	13µM*	9.2µM*	10µM*	9.2µM*
Cc1ccccc1C(=O)NCCCCc1ccccc1	2%	1%	i	8%	-3%	i
Nc1nc2ccccc2cc1C(=O)NCCCCc1ccccc1	.	?	i	?	.	2.6µM*
COc1cc(/C=C/C(=O)Nc2nnc(C(C)(C)C)s2)cc(OC)c1OC	-1%	-3%	i	4%	-8%	?
Cc1ccc(OCC(=O)N2CCc3ccccc32)cc1	17%	5%	i	8%	-5%	i
Clc1ccc(C[n+]2csc3ccccc32)cc1	-1%	-4%	i	-9%	-706%	23µM*
COc1ccc(NC(=O)C2Cc3c(-c4ccc(NC(C)=O)cc4)ccnc3O2)cn1 (stereo not given)	.	?	10µM*	?	.	?
CC(=O)Nc1ccc(NC(=O)c2csnn2)cc1	.	.	i	.	.	i
CN(C)C(=O)c1ccc(NC(=O)c2ccc(-c3ccc(Cl)cc3)o2)cc1	28%	7%	i	5%	24%	21µM*
CCCCC(CC)C(=O)Nc1cc(C(=O)NCCC)ccc1N1CCC2(CC1)CC(c1cccc(Br)c1)=NO2 (stereo not given)	-13%	0%	i	-5%	?	i
COc1ccc(CCNC(=O)COc2ccc(S(=O)(=O)NC3CCCCC3)cc2Cl)cc1OC	0%	-16%	?	-19%	15%	10µM*
C1CC1Cc1noc(CN2CCN(C3C4CC5CC(C4)CC3C5)CC2)n1 (stereo not given)	2.9µM*	14%	i	19%	-8%	i
CCCn1c(=N)c(C(=O)NCc2cccnc2)cc2c(=O)n3ccccc3nc21	.	.	i	.	.	i
COc1ccc(Cl)cc1NC(=O)C(C)Sc1nnc(C2CC2)n1C1CC1 (stereo not given)	2%	-1%	i	-1%	-3%	18µM*
COc1ccc(-c2nn(-c3ccccc3)cc2/C=N/NC(N)=S)cc1OC	1.6µM*	0.73µM*	i	0.65µM*	2.1µM*	?
COc1ccccc1CN1C(=O)[C@@H]2Cc3c([nH]c4ccccc34)C(C)(C)N2C1=O	27%	.	?	.	-3%	21µM*
C[C@@H]1CN([C@@H](C)CO)C(=O)CCCn2nncc2CO[C@@H]1CN(C)C(=O)Nc1ccc2c(c1)OCO2	.	5%	i	4%	.	i
CC(=O)N/C(=C\c1ccccc1)C(=O)OCc1ccc(F)cc1	7%	2%	i	4%	-12%	?
O=C1CC(c2ccccc2)CC(O)=C1C=NC1CCCCC1 (stereo not given)	-2%	-15%	i	?	8%	6.5µM*
COc1cc2c(cc1NC(=O)CSc1ccc(C)cc1)oc1ccccc12	?	0%	i	6%	21%	i
CC1=C/C(=N\OS(=O)(=O)c2ccccc2)C(C(C)C)=CC1=O	4.1µM*	?	?	?	3.7µM*	?
COCCn1cc(-c2csc(N)n2)c2ccccc21	-11%	-2%	i	11%	18%	i
O=C(N/N=C/c1ccc2c(c1)OCO2)c1ccccn1	3%	?	?	?	8%	15µM*
SMILES	MCF10A rerep	HT1080-NT tox	KB-3-1 tox	HT1080 IDH1KD tx	SW480 rerep	KB-V1 MDR tox
CCOc1cc2sc(N3CCC(C(=O)Nc4ccccc4C(=O)OC)CC3)nc2cc1Br	.	.	i	.	.	i
COc1ccc(OC)c(S(=O)(=O)Nc2ccc(Oc3ccccc3)cc2)c1	?	-15%	i	?	-10%	21µM*
NC(=O)c1nnn(Cc2cc(Cl)c(C(=O)c3ccc(Cl)cc3)c(Cl)c2)c1N	.	9.2µM*	?	4.1µM*	.	8.2µM*
CC1=C(c2ccc(C)c(C)c2)S(=O)(=O)N=C1N1CCC(C(=O)Nc2cccc(F)c2)CC1	.	.	i	.	.	i
CCC(=O)NC(c1ccc(OC)cc1)c1cc(Cl)c2cccnc2c1O (stereo not given)	11%	-26%	?	?	0.52µM*	i
COc1ccc(Cl)cc1NC(=O)c1cc(-c2ccccc2O)n[nH]1	11%	-2%	i	-3%	-108%	?
CC(C)(C)C(=O)c1c(N)[nH]c(C(=O)c2ccccc2)c1-c1ccc(C(F)(F)F)cc1	.	2%	i	-15%	.	i
O=C(Nc1cccc(S(=O)(=O)N2CCCC2)c1)c1cc(=O)[nH]c2ccccc12	19%	4%	i	-1%	19%	i
O=C(C#Cc1ccccc1)c1ccccc1	.	?	i	18µM*	.	?
O=C1NC(Cc2c[nH]c3ccccc23)C(=O)N1Cc1ccccc1 (stereo not given)	-13%	4%	i	15%	-1%	i
COc1ccc(N2CCN(C(CNC(=O)c3ccc(C)cc3)c3ccc4c(c3)OCO4)CC2)cc1 (stereo not given)	.	.	?	.	.	i
O=C(Nc1ccc2c(c1)OCCO2)C(C1CC1)n1c(=O)c(-c2cc3ccccc3[nH]2)nc2ccccc21 (stereo not given)	.	?	i	?	.	?
